# Screening data: PubChem, National Center for Advancing Translational Sciences (NCATS)
# Rab9 promoter act: qHTS Assay for Rab9 Promoter Activators. Huh7 Rab9 promoter-luciferase reporter, luminescence, 24 h. Potency, µM (top dose mostly 9.22 µM), inactives show top-dose activation, negative = inhibition, most hits filed as activators. 2.8% of 320,000 active; further: % of control where 0% means no effect; nearly all actives have a fitted effect of over 60% in size
#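 Rab9 promoter-driven luciferase in stably transfected Huh7 cells; 1500 cells/well rested 2 h, exposed to compound in DMSO for 24 h at 37 °C, 5% CO2. Luminescence read 10 min after adding luciferase reagent at ambient temperature.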
# ELG1 genotox: qHTS screen for small molecules that induce genotoxicity in human embryonic kidney (HEK293T) cells expressing luciferase-tagged ELG1. HEK293T ELG1-luciferase reporter, luminescence, 16 h. Potency, µM (titrated, usually from 46 µM), inactives show top-dose activity change, positive = activation, most hits filed as activators. 1.3% of 330,000 active. AID 504466, 2011; further: % of control where 0% means no effect; nearly all actives have a fitted effect of over 60% in size
#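 HEK293T cells expressing luciferase-tagged ELG1 were exposed to compound or DMSO vehicle for 16 hr at 37 °C and 5% CO2. Luciferase activity was then measured with ONE-Glo after 30 min at room temperature.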
# SMN2 splice up: qHTS Assay for Enhancers of SMN2 Splice Variant Expression; 2.8% of 210,000 active; HEK293 SMN2-luciferase splicing reporter, luminescence, 30-36 h; Potency, µM (doses to about 46.1 µM), without a hit: top-dose activity change, positive = activation, actives largely listed as activators; further: % of control where 0% means no effect; nearly all actives have a fitted effect of over 55% in size
#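 qHTS luciferase splicing reporter: luminescence rises when SMN2 exon 7 is included in transfected HEK293 cells. Compound exposure lasted 30-36 h at 37C, with 4.5 mM final sodium butyrate as control, followed by a ONE-Glo read.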
# Luc counter: Counterscreen for Luciferase (Kinase-Glo TM) Inhibition; 0.28% of 200,000 active; Luciferin 4-monooxygenase (Photuris pensylvanica), Q27757; Kinase-Glo luciferase, ATP luminescence, 8 min; Potency, µM (doses to about 38.3 µM), inactives show at the highest dose activity change, negative = inhibition, hits mostly inhibitors; further: on the % scale 0 is the no-effect control and ±100 the full control effect; nearly all actives have a fitted effect of over 60% in size
#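 Compound is pinned into ATP-containing buffer (10 uM ATP, imidazole pH 7.2, 7 mM MgCl2). Kinase-Glo luciferase reagent is then added. Light output is recorded following an 8-min room-temperature incubation.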
# NPC1 prom act: qHTS Assay for NPC1 Promoter Activators. Huh7 NPC1 promoter luciferase reporter, 24 h. Potency, µM (highest dose often 9.22 µM), inactives show at the highest dose activation, most hits filed as activators. 2.4% of 320,000 active; further: % of control where 0% means no effect; nearly all actives have a fitted effect of over 60% in size
#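 Stable NPC1-promoter luciferase Huh7 line; cpd (DMSO) 24 h, 37 °C, 5% CO2; Amplite luciferase reagent 10 min RT; luminescence readout. qHTS format.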
# FLuc modulator: qHTS profiling assay for firefly luciferase inhibitor/activator using purifed enzyme and Km concentrations of substrates (counterscreen for miR-21 project) | Luciferin 4-monooxygenase (Photinus pyralis), P08659 | purified FLuc, Km substrates, luminescence inhibition | Potency, µM (top dose mostly 57.5 µM), for the others: at the highest dose activity change, negative = inhibition, hits mostly inhibitors | 6.9% of 360,000 active | AID 588342, 2011;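 further: plate controls were vehicle for no effect and reference inhibitor for full effect; nearly all actives have a fitted effect of over 55% in size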
# Target sequence (P08659 whole entry, looked up): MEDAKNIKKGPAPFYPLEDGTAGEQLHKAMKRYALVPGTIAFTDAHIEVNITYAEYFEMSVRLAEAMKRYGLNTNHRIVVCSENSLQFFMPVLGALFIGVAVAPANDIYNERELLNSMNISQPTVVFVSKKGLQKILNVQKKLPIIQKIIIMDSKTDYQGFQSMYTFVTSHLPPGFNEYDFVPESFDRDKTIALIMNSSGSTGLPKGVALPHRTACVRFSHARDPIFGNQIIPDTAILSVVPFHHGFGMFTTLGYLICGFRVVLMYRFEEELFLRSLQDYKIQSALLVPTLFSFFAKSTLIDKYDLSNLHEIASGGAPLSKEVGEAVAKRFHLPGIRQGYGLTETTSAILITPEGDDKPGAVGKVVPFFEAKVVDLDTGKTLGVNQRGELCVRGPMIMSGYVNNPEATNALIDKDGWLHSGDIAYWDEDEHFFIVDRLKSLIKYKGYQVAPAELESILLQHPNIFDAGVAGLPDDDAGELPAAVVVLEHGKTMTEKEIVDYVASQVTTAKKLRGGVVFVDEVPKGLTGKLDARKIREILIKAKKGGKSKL
#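 Biochemical qHTS of compounds, final roughly 60 µM downward over six points, against 10 nM purified firefly luciferase using Km concentrations of substrates (10 uM D-luciferin, 10 uM ATP) in Tris acetate pH 7.5 buffer; luminescence output.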
# The depositor's hits bear a star; u = inconclusive; x = no result shown; [ ] = remark or other dose. Rows were chosen to be rich in hits. Some 7.3% of all compounds tested hit in one or more screens of this group. The call rests on the fitted dose curve; in most records, active means well fitted curve in the direction sought with a large enough effect; inconclusive means small, poorly fitted or top-dose-only effect, or another doubt; inactive means no such curve, though single readings can be large; an effect the other way counts as inactive or inconclusive. Potency means the concentration at half of the fitted maximal effect.
SMILES,Rab9 promoter act,ELG1 genotox,SMN2 splice up,Luc counter,NPC1 prom act,FLuc modulator
CCOC(=O)c1c(NC(=O)c2ccncc2)sc(C)c1C,-3%,-5%,-2%,0%,-11%,-11%
Cc1nc(SC(C)C(=O)NC2CCCCC2C)c2c(C)c(C)sc2n1 (stereo not given),-1%,-7%,x,x,-2%,-1%
Cc1cccc(-n2nc3c(c2NC(=O)c2ccco2)CSC3)c1C,-7%,-7%,-25%,2%,-2%,1%
O=C(O)c1ccc(COc2ccc(CO)cc2Cl)cc1,4.5µM*,9.2µM*,u,2%,u,5.4µM*
COc1ccc(OCC(=O)Nc2cccc(NC(=O)COc3ccc(OC)cc3)n2)cc1,u,u,-11%,-13%,2.5µM*,2.1µM*
COc1ccc2[nH]c(C(=O)N/N=C/c3ccc(OC)c(O)c3)cc2c1,-11%,11%,x,x,-15%,5.4µM*
O=C(Nc1nc2c(F)cccc2s1)c1ccc2c(c1)OCCO2,x,x,x,x,x,0.54µM*
COc1ccc(OC)c(/C=C/C(=O)c2ccc(Cl)cc2)c1,-5%,1%,-32%,-1%,-2%,11µM*
Cc1ccc(Nc2nc(Oc3ccc(OCc4ccccc4)nn3)nc(N3CCOCC3)n2)cc1,2%,-4%,u,0%,0%,2%[2.3 µM]
CC(=C\c1ccco1)/C=C1/SC(=S)N(CC(=O)O)C1=O,16%,4%,x,x,2%,17µM*
CCCCn1c(N)c(N(CC(C)C)C(=O)C2CCC2)c(=O)[nH]c1=O,0%,0%,x,x,-2%,2%
Oc1ccccc1/C=N/N1CCCCC1,14%,u,2%,-5%,0%,24µM*
O=C(Nc1ccc(-c2nc3ccccc3[nH]2)cc1)C1CCCO1 (stereo not given),0.32µM*,0.41µM*,2.2µM*,4µM*,0.35µM*,1.2µM*
O=[N+]([O-])c1ccc2nc(-c3ccccc3)[nH]c2c1,2.5µM*,u,7.1µM*,-24%,2.8µM*,5.4µM*
COC(=O)CNC(=O)CCc1nnc(C2(c3ccc(Cl)cc3)CCC2)o1,18%,u,x,-1%,8%,u
Oc1c(Br)cc(Br)c(/C=N/n2c(-c3ccccc3)n[nH]c2=S)c1Br,-3%,-3%,x,x,-2%,-27%
CCOC(=O)c1cc(-c2ccccc2)n(CC(=O)Nc2cccc(OC)c2)c1C,-9%,1%,7%,2%,-2%,4%
COc1cccc(OCc2cc(/C=N/NC(=O)c3ccn[nH]3)ccc2OC)c1,13%,8%,19%,-7%,20%,15µM*
O=C(Nc1cccc(O)c1)c1c(O)c2ccccc2[nH]c1=O,u,u,x,x,u,3.8µM*
O=C(NC(=S)NC1CCCCC1)c1ccccc1,u,u,x,x,u,15µM*
Cc1ccccc1Nc1c(-c2ccncc2)nc2ccc(Cl)cn12,12%,-9%,10µM*,-2%,-7%,-4%
COc1cc(/C=C2\C(=N)N3N=C(C(C)C)SC3=NC2=O)ccc1OCCOc1ccc(NC(C)=O)cc1,0%,0%,x,x,-2%,-3%
COc1ccc(NC(=O)CSc2ncccc2C(=O)OC(C)C)cc1OC,-20%,-5%,-38%,-5%,-2%,u
O=C(COc1ccccc1)Nc1ccc(Cl)cc1Cl,2.2µM*,u,x,-3%,u,6µM*
COc1ccc(OCc2cc(C(=O)N(Cc3nccn3C)C(C)C)no2)c2ccccc12,3.2µM*,13%,x,x,u,13µM*
SMILES,Rab9 promoter act,ELG1 genotox,SMN2 splice up,Luc counter,NPC1 prom act,FLuc modulator
Cc1nn(C)c(C)c1CN(C)C(=O)C1CCC(=O)N(C2CCCCCC2)C1 (stereo not given),6%,-2%,x,x,-1%,5%
Cc1n[nH]c(C)c1C(=O)CC1(O)C(=O)N(CCc2ccccc2)c2ccc(Cl)cc21 (stereo not given),0%,-7%,-26%,-1%,-1%,-9%
Cn1cc([N+](=O)[O-])c(C(=O)NC2CCCCCC2)n1,-8%,-3%,x,x,-4%,1%
CCOC(=O)c1cc2c(s1)-c1ccccc1CC2,17%,15%,20%,-1%,18%,11µM*
Fc1ccc(/C=N/NC2=Nc3cccc4cccc2c34)cc1,1.6µM*,12µM*,11µM*,-5%,1.6µM*,1.7µM*
COc1ccc(CNC(=O)CSc2nc3ccccc3nc2Cc2ccccc2OC)cc1,x,x,x,x,x,3%
COC(=O)C(Cc1c[nH]c2ccccc12)NC(=O)c1ccc2nc[nH]c2c1 (stereo not given),-2%,3%,x,x,-3%,2.4µM*
O=C(CCc1ccccc1)N1CCN(c2ccccc2F)CC1,-5%,0%,2%,-2%,-5%,6%
CCC(C)c1ccc(NC(=S)Nc2ccc(OC)cc2C)cc1 (stereo not given),1%,-1%,-84%,-4%,15%,-5%
C=COCCNC(=O)Nc1ccc(Cl)c(Cl)c1,u,-3%,27%,3%,u,17µM*
CSc1cccc(NC(N)=O)c1,-2%,-2%,x,x,-2%,-4%
O=C(NCc1ccccc1)c1cccc(NC(=O)c2ccco2)c1,-5%,3%,-30%,0%,6%,-17%
CCn1c(SCC(=O)c2ccccc2)nnc1-c1cccs1,u,u,8%,-4%,u,9.5µM*
Cc1cc(C(=O)N/N=C/C=C/c2ccccc2)c(C)o1,0%,2%,-6%,-1%,1%,u
CC(C)Sc1nnc(Nc2ccccc2)s1,2µM*,u,28%,-6%,4µM*,15µM*
CSc1ncccc1C(=O)OCC(=O)c1cc2ccccc2o1,-9%,3%,5%,12%,10%,21µM*
O=C1c2ccccc2CN1CCSC(=S)N1CCOCC1,3.5µM*,u,13µM*,-4%,3.5µM*,12µM*
C/C(=N\Nc1ccc(F)cc1F)c1ccc(N2CCOCC2)cc1,u,u,u,1%,u,15µM*
Cc1cccc(-c2cc(NC(=O)C(C)(C)C)n(-c3ccccc3)n2)c1,x,x,x,x,x,21µM*
CNC(=O)c1ccc2snnc2c1,-2%,-7%,2%,1%,-1%,-1%
Cc1ccc(-c2cn3nc(N4CCCC(C(=O)NCc5ccc(F)cc5)C4)sc3n2)cc1 (stereo not given),x,x,x,x,x,8.5µM*
CCOC(=O)C1(Cc2cccc(OC)c2)CCCN(C(=O)CNC(C)=O)C1 (stereo not given),3.2µM*,u,x,x,u,15µM*
COc1ccc(-c2n[nH]c(C)c2-c2cc(OC)ccc2O)cc1,-2%,-1%,-5%,-1%,-2%,-7%
